Results: PubChem BioAssay AID1159580 (chemical genetic matrix, 2015)
Among all 5,500 compounds or so, about 2,000 (36%) were called active. Not shown: some 18% with an inconclusive outcome. Rule as the data show it: active = normalized growth mostly below about 0.91 (no sharp cut-off); inconclusive = no clear call, values can overlap the other calls; inactive = mostly above about 0.92. The list shows a part of the results.

Assay: chemical genetic growth profiling, strain panel (AID 1159580);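 also: tested at 20 µM; growth read once vehicle control cultures reached saturation at 30 °C; 1 = growth at the plate median or of vehicle wells; lower values mean less growth of the strain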
Conditions: growth OD

Measured: normalized growth

COC(=O)CCCOc1ccc(Cl)cc1Cl
inactive: S. cerevisiae deletion strains, locus YJR043C, strain POL32, active compounds read low 0.979 | S. cerevisiae deletion strains, locus YJR075W, strain HOC1, active compounds read low 0.995 | S. cerevisiae deletion strains, locus YKL009W, strain mrt4, active compounds read low 1.01 | S. cerevisiae deletion strains, locus YKL068W, active compounds read low 0.98 | S. cerevisiae deletion strains, locus YKL085W, strain MDH1 (second series), active compounds read low 0.982 | S. cerevisiae deletion strains, locus YKL085W, strain MDH1, active compounds read low 0.982 | S. cerevisiae deletion strains, locus YKL160W, strain elf1, active compounds read low 0.964 | S. cerevisiae deletion strains, locus YKL190W, strain CNB1, active compounds read low 0.99 | S. cerevisiae deletion strains, locus YKR001C, strain vps1, active compounds read low 0.987 | S. cerevisiae deletion strains, locus YKR026C, strain gcn3, active compounds read low 0.946 | S. cerevisiae deletion strains, locus YKR091W, strain srl3, active compounds read low 0.96 | S. cerevisiae deletion strains, locus YLL001W, strain dnm1, active compounds read low 0.957 | S. cerevisiae deletion strains, locus YLL026W, active compounds read low 0.957 | S. cerevisiae deletion strains, locus YLL041C, strain sdh2, active compounds read low 0.957 | S. cerevisiae deletion strains, locus YLR027C, strain aat2, active compounds read low 0.952 | S. cerevisiae deletion strains, locus YLR039C, strain RIC1, active compounds read low 0.982 | S. cerevisiae deletion strains, locus YLR058C, strain SHM2, active compounds read low 1 | S. cerevisiae deletion strains, locus YLR102C, strain apc9, active compounds read low 0.997 | S. cerevisiae deletion strains, locus YLR221C, strain rsa3, active compounds read low 0.967 | S. cerevisiae deletion strains, locus YLR258W, strain gsy2, active compounds read low 0.951 | S. cerevisiae deletion strains, locus YLR262C, strain YPT6 (second series), active compounds read low 0.92 | S. cerevisiae deletion strains, locus YLR262C, strain YPT6, active compounds read low 0.925 | S. cerevisiae deletion strains, locus YLR268W, strain sec22, active compounds read low 1.01 | S. cerevisiae deletion strains, locus YLR320W, strain mms22, active compounds read low 0.924 | S. cerevisiae deletion strains, locus YLR330W, strain CHS5, active compounds read low 0.991 | S. cerevisiae deletion strains, locus YLR342W, strain FKS1 (second series), active compounds read low 1 | S. cerevisiae deletion strains, locus YLR342W, strain FKS1, active compounds read low 0.948 | S. cerevisiae deletion strains, locus YLR357W, strain rsc2, active compounds read low 0.97 | S. cerevisiae deletion strains, locus YLR370C, strain arc18, active compounds read low 0.963 | S. cerevisiae deletion strains, locus YLR371W, strain rom2, active compounds read low 0.999 | S. cerevisiae deletion strains, locus YLR384C, strain iki3, active compounds read low 0.957 | S. cerevisiae deletion strains, locus YLR418C, strain cdc73, active compounds read low 1.02 | S. cerevisiae deletion strains, locus YML016C, strain PPZ1, active compounds read low 0.988 | S. cerevisiae deletion strains, locus YML032C, strain rad52, active compounds read low 1.01 | S. cerevisiae deletion strains, locus YML120C, strain ndi1, active compounds read low 0.967 | S. cerevisiae deletion strains, locus YML124C, strain tub3, active compounds read low 0.995 | S. cerevisiae deletion strains, locus YMR058W, strain fet3, active compounds read low 0.966 | S. cerevisiae deletion strains, locus YMR078C, strain ctf18, active compounds read low 1 | S. cerevisiae deletion strains, locus YMR125W, strain sto1, active compounds read low 0.954 | S. cerevisiae deletion strains, locus YMR129W, active compounds read low 0.95 | S. cerevisiae deletion strains, locus YMR205C, strain PFK2, active compounds read low 0.948 | S. cerevisiae deletion strains, locus YMR223W, strain ubp8, active compounds read low 1.01 | S. cerevisiae deletion strains, locus YMR231W, strain pep5, active compounds read low 0.949 | S. cerevisiae deletion strains, locus YMR263W, strain SAP30, active compounds read low 0.999 | S. cerevisiae deletion strains, locus YMR307W, strain GAS1, active compounds read low 0.98 | S. cerevisiae deletion strains, locus YNL067W, strain RPL9B, active compounds read low 0.995 | S. cerevisiae deletion strains, locus YNL071W, strain lat1, active compounds read low 0.967 | S. cerevisiae deletion strains, locus YNL128W, strain TEP1, active compounds read low 1 | S. cerevisiae deletion strains, locus YNL153C, strain GIM3, active compounds read low 0.999 | S. cerevisiae deletion strains, locus YNL209W, strain ssb2, active compounds read low 0.962 | S. cerevisiae deletion strains, locus YNL233W, strain BNI4, active compounds read low 1 | S. cerevisiae deletion strains, locus YNL248C, strain rpa49, active compounds read low 0.964 | S. cerevisiae deletion strains, locus YNL250W, strain rad50, active compounds read low 0.978 | S. cerevisiae deletion strains, locus YNL271C, strain bni1, active compounds read low 0.976 | S. cerevisiae deletion strains, locus YNL298W, strain CLA4, active compounds read low 0.985 | S. cerevisiae deletion strains, locus YNL307C, strain MCK1, active compounds read low 0.968 | S. cerevisiae deletion strains, locus YNL322C, strain KRE1 (second series), active compounds read low 0.957 | S. cerevisiae deletion strains, locus YNL322C, strain KRE1, active compounds read low 0.994 | S. cerevisiae deletion strains, locus YNR049C, strain mso1, active compounds read low 0.95 | S. cerevisiae deletion strains, locus YNR052C, strain pop2, active compounds read low 1.01 | S. cerevisiae deletion strains, locus YOL006C, strain TOP1, active compounds read low 0.971 | S. cerevisiae deletion strains, locus YOL012C, strain htz1 1.55 | S. cerevisiae deletion strains, locus YOL147C, strain pex11, active compounds read low 0.99 | S. cerevisiae deletion strains, locus YOR001W, strain rrp6, active compounds read low 0.983 | S. cerevisiae deletion strains, locus YOR061W, strain CKA2, active compounds read low 0.989 | S. cerevisiae deletion strains, locus YOR069W, strain VPS5, active compounds read low 1 | S. cerevisiae deletion strains, locus YOR070C, strain gyp1, active compounds read low 0.956 | S. cerevisiae deletion strains, locus YOR080W, strain dia2, active compounds read low 0.946 | S. cerevisiae deletion strains, locus YOR083W, strain WHI5, active compounds read low 0.957 | S. cerevisiae deletion strains, locus YOR106W, strain vam3, active compounds read low 0.991 | S. cerevisiae deletion strains, locus YOR136W, strain idh2, active compounds read low 1 | S. cerevisiae deletion strains, locus YOR144C, strain elg1, active compounds read low 0.998 | S. cerevisiae deletion strains, locus YOR184W, strain ser1, active compounds read low 0.993 | S. cerevisiae deletion strains, locus YOR265W, strain rbl2, active compounds read low 0.956 | S. cerevisiae deletion strains, locus YOR270C, strain vph1, active compounds read low 0.963 | S. cerevisiae deletion strains, locus YOR290C, strain snf2, active compounds read low 0.974 | S. cerevisiae deletion strains, locus YOR316C, strain cot1, active compounds read low 1 | S. cerevisiae deletion strains, locus YPL051W, strain arl3, active compounds read low 0.972 | S. cerevisiae deletion strains, locus YPL055C, strain LGE1, active compounds read low 0.978 | S. cerevisiae deletion strains, locus YPL078C, strain atp4, active compounds read low 0.948 | S. cerevisiae deletion strains, locus YPL106C, strain sse1, active compounds read low 0.964 | S. cerevisiae deletion strains, locus YPL240C, strain hsp82, active compounds read low 0.948 | S. cerevisiae deletion strains, locus YPL241C, strain CIN2, active compounds read low 0.993 | S. cerevisiae deletion strains, locus YPR119W, strain clb2, active compounds read low 0.995 | S. cerevisiae deletion strains, locus YPR141C, strain kar3, active compounds read low 0.981 | S. cerevisiae deletion strains, locus YPR163C, strain tif3, active compounds read low 1 | S. cerevisiae deletion strains, locus YPR167C, strain met16, active compounds read low 0.999 | S. cerevisiae deletion strains, strain wtn01, active compounds read low 0.995 | S. cerevisiae strains, strain wild type, active compounds read low 0.975
